# Source: PubChem BioAssay
# This is one part of a sample in which hits are shown more often than they occur.
# Pf Dd2 growth – qHTS Primary assay for Inhibitors of Plasmodium falciparum Dd2 growth in vitro; 120,000 tested, 4.3% active; P. falciparum Dd2 growth, SYBR Green, 72 h; Potency, µM (titrated, usually from 28.9 µM), inactives show at the highest dose activity, negative = inhibition, hits mostly inhibitors; active = well fitted inhibition curve with a large enough effect;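 also: plate controls were DMSO vehicle for no effect and reference drug for full effect; nearly all actives have a fitted effect of over 65% in size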
#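 Readout: SYBR Green fluorescence, 485 nm excitation, 535 nm emission, after ~16 h lysis at 37C. Before that, Dd2-infected red cells (2.5% hematocrit) grew 72 h with compound, 29 uM top final concentration.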
# * marks the source's active call; other numbers are inactive results; i = inactive; ! = a repeat was not active; [ ] = dose if it differs, or a comment. Potency is read from the fitted curve at half-maximal effect.
SMILES,Pf Dd2 growth
CCOC(=O)c1cccc(NC(=O)C2CCCN(c3nnc(C)c4c(C)n(-c5ccccc5)nc34)C2)c1 (stereo unspecified),i
CC1(C)[C@H](Cc2cc(CCO)on2)C[C@@H]1NC(=O)C1CCC1,6%[44.1 µM]
O=C(Cc1cccc(F)c1)N1CCC(Cc2nc(C3CCOCC3)no2)CC1,55%
CCNC(=O)CC1CCN(S(C)(=O)=O)C1 (stereo unspecified),9%
CNCCNC(=O)C1CCN(c2nc(-c3ccccc3)nc3c2CCC3)CC1,13µM*
CC(=O)NC[C@H]1OC[C@@H](N(Cc2cccc(C#N)c2)Cc2cccc(C#N)c2)[C@@H]1O,i
Nc1nc(C2CC(O)C2)cc(N2CCCN(C(=O)c3ccoc3)CC2)n1 (stereo unspecified),6%
COC1C(=O)N(C2CCN(C(=O)Cc3cccnc3)CC2)C12CCOCC2 (stereo unspecified),12%
COCCc1noc(-c2ccccc2OC2CN(S(=O)(=O)C(C)C)C2)n1,8.9µM*
COc1ccc(-c2nn(-c3ccccc3C)cc2CN2CCN(C)C(=O)[C@@H]2C)cc1F,i
Cc1cc(C(=O)N(C)C2CCc3nnc(C)n3CC2)c(C)n1Cc1ccco1 (stereo unspecified),14%
COc1ccccc1-c1cnc(Nc2cncnc2)c2c1CCO2,i
CN1C(=O)CS(=O)C12CCN(C(=O)Cc1cccc(F)c1)CC2 (stereo unspecified),-23%
Cn1c(SCC(=O)Nc2nc3ccccc3s2)ncc(C(=O)Nc2ccc(F)cc2)c1=O,24%
CCC(CC)NC(=O)CCC1CCN(C(=O)c2ccccc2Cl)CC1,-13%
NCc1cccc(-c2cccc(C(F)(F)F)c2)c1,11µM*
CN(C)C(=O)c1cccnc1OC1CCN(C(=O)c2cccc(Br)c2)C1 (stereo unspecified),8%
CS(=O)(=O)c1ncc(Cl)c(C(=O)Nc2c(C(=O)Nc3ccccc3)oc3ccccc23)n1,i
O=C1Cc2c(-c3ccccc3OCc3ccccc3)n[nH]c2CN1Cc1ccccn1,10µM*
CCc1ccc(C2=C(C)C(N3CCC(C(=O)Nc4cccc(OC)c4)CC3)=NS2(=O)=O)cc1,i
CCCN(C(=O)c1cn(CC(C)C)c(=O)c2cc(OC)c(OC)cc12)c1cccc(C)c1,-17%
FC(F)(F)c1ccc2nc([C@H]3CCN(Cc4ncc[nH]4)C3)[nH]c2c1,i
O=C(NCC1CCCCO1)c1coc(COc2cccc(C(F)(F)F)c2)n1 (stereo unspecified),-24%
Cc1cccc(C(=O)NCCc2noc(-c3cccnc3)n2)c1,-5%
Cc1cn2nc(C(=O)NCc3cccc(Cl)c3)cc2c(=O)[nH]1,8%
SMILES,Pf Dd2 growth
Cc1cc(F)ccc1NC(=O)c1sc2nc(-c3cccs3)ccc2c1N,-6%
COc1ccc(-c2nn(C)c3sc(C(=O)Nc4cc(OC)c(OC)c(OC)c4)cc23)cc1OC,11µM*
Cc1sc(NC(=O)COc2ccc(C(C)(C)C)cc2)c(C(=O)OC(C)C)c1C,28%
CC1=NS(=O)(=O)N(Cc2ccccc2)C=C1C(=O)OCc1noc(-c2cccc(C)c2)n1,5%
O=C(c1ccccc1OCC1CCCN(CCCc2ccccc2)C1)N1CCCC1 (stereo unspecified),i
CSc1ccc(-c2nc3cc(C)ccn3c2Nc2ccc(C)cc2)cc1,0%
NCCC(=O)N1CCCC2(Cc3ccccc3CN2C(=O)c2ccccc2)C1 (stereo unspecified),5%
O=C(NCc1ccc2c(c1)OCO2)c1nc(-c2cccnc2)c2cnccn12,i
COC(=O)C1=C(C)N(Cc2cccc(F)c2)C(=O)CC1c1ccccc1Cl (stereo unspecified),i
C#CCNC(=O)C1=NOC2CN(C(=O)C3CC3)CC12 (stereo unspecified),12%[44.1 µM]
O=C(C1CCCC1)N1CCCCCC1c1nc(-c2ccncc2)no1 (stereo unspecified),-5%
CCCCc1cc(C[C@H]2CNCC[C@H]2CC(=O)N(C)Cc2ccccc2)no1,6.3µM*
CC(C)C[C@@H]1N[C@H](C(=O)NCC2CC2)Cc2cn(Cc3ccccn3)c3cccc1c23,-23%[44.1 µM]
O=C(Cn1ncc2c3ccccc3n(Cc3cccc(Cl)c3)c2c1=O)NCCCc1ccccc1,-6%
COc1ccc(CCNC(=O)c2ccc3c(c2)N(Cc2ccccc2C)C(=O)c2ccccc2S3)cc1OC,i
C#CCOc1cccc(CN2CCN3C(=O)CN(C)C(=O)C3C2)c1 (stereo unspecified),-9%
O=C1Nc2ccccc2CC12CCCN2C1CCCCC1 (stereo unspecified),10µM*
O=C1CC(c2ccccc2)Cc2[nH]c(=O)c(C(=O)Nc3cccc(Cl)c3)cc21 (stereo unspecified),-13%
COc1ccc(-c2nn(-c3ccccc3)cc2CN2CCN(C)CC2)c(F)c1,10µM*
CCOCCn1cc(C2CCN(S(=O)(=O)c3c(C)cc(C)cc3C)CC2)c2ccccc21,-7%
CC(C)C12CN3CC(C(C)C)(CN(C1)C3c1ccccn1)C2=O (stereo unspecified),8.9µM*
CCNC(=O)N1CC(Oc2cccc(-c3nc(-c4ccccc4)no3)c2)C1,1.3µM*
Cc1cc(COc2ccccc2)oc1C(=O)N[C@@H]1CCOC[C@H]1OCCO,-4%
CCC(=O)N1CCc2cc(S(=O)(=O)NC(C(=O)NCc3ccccc3Cl)C(C)C)ccc21 (stereo unspecified),i
CC(C)NC(=O)N[C@H]1C[C@@H](Cc2cc(CN3CCN(c4ccccc4)CC3)on2)C1(C)C,10µM*
SMILES,Pf Dd2 growth
COCCOC1CCOC2(CCN(C(=O)c3ccsc3)CC2)C1 (stereo unspecified),-16%
COc1ccccc1CN1CCCC(CN(CCN(C)C)C(=O)c2cc(C(C)C)no2)C1 (stereo unspecified),i
CN(C)CC1(O)CCCN(Cc2ccc(-c3ccc(Cl)cc3)o2)C1 (stereo unspecified),-23%
CNC(=O)[C@@H]1CN(Cc2ccccc2OC(F)(F)F)C[C@H]1CO,6%
O=C1NC2(CCN(Cc3cccc4ccccc34)CC2)Oc2ccccc21,i
CC(C)(C)CNc1ccc(C(=O)N2CCC(CN3CCCC3=O)CC2)cn1,-22%
CC(=O)N1CCN(C(=O)C[C@@H]2c3nc(NC(=O)C4CCC4)sc3C[C@@H]3[C@](C)(CO)[C@H](O)CC[C@]32C)CC1,-22%
O=C(c1ccc2c(c1)N(Cc1ccccc1F)C(=O)c1ccccc1S2(=O)=O)N1CCCC1,-12%
COCCN1C(=O)[C@@H]2C[C@@H](CN2Cc2ccc3ccccc3n2)Oc2ccccc21,-10%[44.1 µM]
CC(C)(Oc1nn(CCN2CCOCC2)c2ccccc12)C(=O)NCc1ccncc1,i
O=c1[nH]c(C2CCCN(CC3CCCC3)C2)nc2ccc(F)cc12 (stereo unspecified),2.2µM*
Cc1ccc(C(=O)N2CCCN(c3nc4ncccc4o3)CC2)cc1,13%[44.1 µM]
O=C1NCN(Cc2ccc(Cl)cc2)C12CCN(Cc1cccc3ccccc13)CC2,-29%
Cc1c(C(C)NC(=O)CO)cnn1-c1cccc2ccccc12 (stereo unspecified),0%
C1CC2(CCN1)CC(OCC1CC1)CCO2 (stereo unspecified),25%
COc1ncccc1C(=O)N1CCc2onc(-c3cccc4ccccc34)c2C1,-20%
O=C(O)CCn1ncc2cc(OCC3CCN(C(=O)Oc4ccccc4Cl)CC3)ccc21,i
